This is part of a sample that, as a whole, favours compounds with a hit. Of some 79,000 tested, about 15% had one in any assay. Unmarked numbers belong to inactive results. The source made the active and inactive calls. Rule as the data show it: active = growth inhibition above about 70%; inactive = the rest.
How the values were obtained:
[1] = NCI Yeast Anticancer Drug Screen. Data for the rad50 strain (AID 155);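 also: 0% = growth of vehicle-only cultures of the same strain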; details: S. cerevisiae rad50 strain growth inhibition, hits give high values
Outline: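 Yeast carrying a defined DNA repair defect were exposed to test compounds, and growth was compared with vehicle-treated controls to give percent inhibition.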

[2] = NCI Yeast Anticancer Drug Screen. Data for the mec2-1 strain (AID 157); details: S. cerevisiae mec2-1 strain, hits give high values
Outline: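 Readout is yeast growth inhibition, normalised to vehicle-treated controls, in the mec2-1 strain exposed to compound.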

[3] = NCI Yeast Anticancer Drug Screen. Data for the sgs1 mgt1 strain (AID 161);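 also: 0% = growth of cultures given vehicle only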; details: S. cerevisiae sgs1 mgt1 strain, hits give high values
Outline: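 This yeast growth screen uses a strain with defined DNA-repair lesions; compound-treated growth is compared with vehicle-treated growth.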

[4] = NCI Yeast Anticancer Drug Screen. Data for the cln2 rad14 strain (AID 165);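 also: 0% = growth equal to vehicle treated cultures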; details: S. cerevisiae cln2 rad14 strain, hits give high values
Outline: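 Relative to vehicle controls, growth inhibition of compound-treated cln2 rad14 yeast was recorded.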

[5] = NCI Yeast Anticancer Drug Screen. Data for the bub3 strain (AID 167); details: S. cerevisiae bub3 mutant strain, hits give high values
Outline: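 Compounds were applied to a genetically altered yeast strain carrying a cell-cycle control defect. Growth inhibition was scored against vehicle-treated controls.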

[6] = NCI Yeast Anticancer Drug Screen. Data for the mlh1 rad18 strain (AID 175); details: S. cerevisiae mlh1 rad18 strain growth inhibition, hits give high values
Outline: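 Test agents were incubated with a yeast strain of defined genotype (DNA damage repair defect). Inhibition of growth was derived by comparison with vehicle-exposed cultures.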

[7] = at 5.0 µM (retest, dose inferred, filed as 0.5)
[8] = at 50.0 µM (retest, dose inferred, filed as 5.0)

SMILES	growth inhibition [1, 7]	growth inhibition [1, 8]	growth inhibition ([1]; at 50.0 µM)	growth inhibition [2, 7]	growth inhibition [2, 8]	growth inhibition ([2]; at 50.0 µM)	growth inhibition [3, 7]	growth inhibition [3, 8]	growth inhibition ([3]; at 50.0 µM)	growth inhibition [4, 7]	growth inhibition [4, 8]	growth inhibition ([4]; at 50.0 µM)	growth inhibition [5, 7]	growth inhibition [5, 8]	growth inhibition ([5]; at 50.0 µM)	growth inhibition [6, 7]	growth inhibition [6, 8]	growth inhibition ([6]; at 50.0 µM)
COc1cccc2c1C(=O)c1c(O)c3c(c(O)c1C2=O)C[C@@](O)(/C(C)=N\NC=O)C[C@@H]3OC1CC(N)C(O)C(C)O1 (stereo not given in full)	-3%	86% (active)	75% (active)	-1%	45%	49.5%	-4%	38%	72.7% (active)	8%	51%	39.9%	17%	84% (active)	76.5% (active)	4%	90% (active)	76% (active)
COc1ccc(N=NC(C(=O)c2ccccc2)C(=O)c2ccccc2)cc1	29%	96% (active)	92.3% (active)	-1%	94% (active)	93.2% (active)	20%	94% (active)	92.4% (active)	6%	95% (active)	88.7% (active)	-3%	97% (active)	91.2% (active)	-18%	97% (active)	91.2% (active)
CCCC(c1ccc(O)cc1)c1ccc(O)cc1	1%	98% (active)	99.5% (active)	-5%	99% (active)	99.5% (active)	-1%	95% (active)	99.4% (active)	12%	96% (active)	99.2% (active)	1%	97% (active)	99.5% (active)	0%	96% (active)	99.5% (active)
N#C/C(=C/c1ccccc1B(O)O)C(=O)O	-151%	-5%	71.4% (active)	-49%	-36%	17%	-61%	-40%	31.3%	-62%	-58%	13.1%	-77%	-96%	-8.9%	-140%	-65%	65.8%
CC12CCCCC1CCC(Br)C2=O (stereo not given)	-115%	-2%	59%	-40%	-18%	41.5%	-51%	22%	70.2% (active)	-50%	-35%	-17.7%	-57%	-34%	13.1%	-128%	-55%	61.6%

Reference: PubChem BioAssay (NCI)
